Reference: ChEMBL document CHEMBL3433997, “St. Jude Leishmania screening dataset” (2016)

Molecular target: Solute carrier family 2, facilitated glucose transporter member 1 (Homo sapiens) (UniProt P11166)
Test: ST_JUDE_LEISH: Cytotoxicity at 2uM final concentration against transgenic Leishmania Mexicana promastigotes LmGLUT1 that are glucose transport deficient and complemented with the human glucose transporter GLUT1. Activity is measured by DNA content using SYBR green in vitro
Assay type: functional

Solute carrier family 2, facilitated glucose transporter member 1 (Homo sapiens), sequence (P11166 whole entry): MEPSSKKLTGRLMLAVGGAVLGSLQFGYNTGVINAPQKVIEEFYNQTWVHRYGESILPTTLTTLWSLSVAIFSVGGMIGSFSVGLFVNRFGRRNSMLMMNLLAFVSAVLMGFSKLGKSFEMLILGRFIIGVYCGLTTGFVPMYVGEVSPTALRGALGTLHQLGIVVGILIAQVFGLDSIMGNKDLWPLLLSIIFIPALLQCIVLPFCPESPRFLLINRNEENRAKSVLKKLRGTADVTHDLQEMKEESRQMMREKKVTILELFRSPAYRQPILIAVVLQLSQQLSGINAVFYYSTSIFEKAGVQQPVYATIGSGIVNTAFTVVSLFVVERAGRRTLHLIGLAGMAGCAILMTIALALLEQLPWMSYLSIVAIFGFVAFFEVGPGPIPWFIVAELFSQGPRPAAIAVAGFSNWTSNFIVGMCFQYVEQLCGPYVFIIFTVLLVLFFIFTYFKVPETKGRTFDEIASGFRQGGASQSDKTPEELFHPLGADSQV

Q: `Oc1ccc(CCNc2nc(N/N=C/c3ccc(Cl)cc3)nc(N3CCNCC3)n2)cc1` was tested. Which inhibition did it give?
A: -0.62%

Q: For `CCN(CC)CCCCNc1cc(-c2[nH]c(C(C)(C)C)nc2-c2ccc3cc(OC)ccc3c2)ccn1`, which inhibition is on record?
A: 4.69%

Q: `C=C[C@H]1CN(CCCCCCC)CC[C@H]1CCNc1ccnc2ccc(OC)cc12` was tested. Which inhibition did it give?
A: -2.18%

Q: `COc1cc(NC(=O)/C=C/c2ccccc2OC(F)(F)F)cc(OCCN2CCCCC2)c1` was tested. Which inhibition did it give?
A: 2.6%

Q: `Cc1ccccc1C1CCN(C2CCC(NC(=O)/C=C/c3cc(F)cc(F)c3)CC2)CC1` (stereo not given) was tested. Which inhibition did it give?
A: -1.34%

Q: `Cc1ccc(S(=O)(=O)N2CCN(C(=O)c3cc(-c4cccs4)n[nH]3)CC2)c(C)c1` was tested. Which inhibition did it give?
A: 2.83%

Q: With `Cc1cc(Nc2ccccc2)nc(NCCOc2ccccc2)n1` as the compound, how does the inhibition read?
A: 5.53%

Q: For `CC(Cc1ccc(OCCN2CCN(c3ccc(Cl)cc3)CC2)cc1)NCC(O)c1cccc(C(F)(F)F)c1` (stereo not given), which inhibition is on record?
A: -2.36%

Q: Which inhibition does the source give for `COc1cc(NC2=C(c3ccccc3)C(=O)c3ccccc32)ccn1` here?
A: 4.66%

Q: Which inhibition does the source give for `CON(C)C(=O)[C@@H](CCCCNC(=O)OCc1ccccc1)NC(=O)OC(C)(C)C` here?
A: -0.81%

Q: Which inhibition does the source give for `COc1cc(Nc2nccc(N3CCC(NC(=O)Nc4cc(C)ccc4C)C3)n2)cc(OC)c1OC` (stereo not given) here?
A: 1.64%

Q: For `Nc1cc(-c2ccc(Br)cc2O)nc2ccccc12`, which inhibition is on record?
A: 1.51%

Q: With `Cn1nc(-c2ccc(NC(=O)Nc3cc(C(F)(F)F)ccc3F)cc2)c2cnc(NCCCCN3CCCC3)nc21` as the compound, how does the inhibition read?
A: 3.73%

Q: Which inhibition does the source give for `COc1ccc(Cl)cc1NC(=O)Nc1cc(C)nc2ccccc12` here?
A: 7.32%

Q: With `CN1CCN(c2ccnc3ccc(NC(=O)N(C)c4ccc(Cl)c(Cl)c4)cc23)CC1` as the compound, how does the inhibition read?
A: -0.11%

Q: `CN(Cc1ccc(-c2ccc(C(F)(F)F)cc2)cc1)C(=O)Cn1c(CCc2cccc(F)c2F)cc(=O)c2ccc(OCCCN3CCCCC3)cc21` was tested. Which inhibition did it give?
A: 1.01%

Q: `O=C(NCCN1CCCC1)c1ccc(-c2ccc(-c3nc4cc(C(F)(F)F)ccc4[nH]3)s2)cc1` was tested. Which inhibition did it give?
A: 3.7%

Q: `CCCc1cc(Cc2cnc(N)nc2N)cc(CCC)c1O` was tested. Which inhibition did it give?
A: 2.06%

Q: Which inhibition does the source give for `CC(C)Oc1cccc(-c2ccc(C(=O)NCC3CCCN(Cc4cccc(C(F)(F)F)c4)C3)s2)c1` (stereo not given) here?
A: -1.06%

Q: Which inhibition does the source give for `CCC[C@@H]([C@@H](CC1CCCCC1)C(=O)N[C@@H](CCOC(=O)NCC)C(=O)Nc1nccs1)N(O)C=O` here?
A: 8.61%

Q: `CN(C)c1cc(C(=O)N[C@@H](Cc2ccccc2)[C@H](O)CNC2CCCCC2)cc2[nH]ccc12` was tested. Which inhibition did it give?
A: 5.43%

Q: How did the inhibition turn out when `CC(C)CN1C(=O)C(c2ccc(F)c(F)c2)=C(O)C1c1ccccc1` (stereo not given) was run?
A: 1.97%

Q: Which inhibition does the source give for `CCN1CCC(N(CCCCCCCCc2ccc(C(F)(F)F)cc2)C(=O)Cn2c(CCc3cccc(F)c3F)cc(=O)c3ccccc32)CC1` here?
A: 8.91%

Q: How did the inhibition turn out when `O=C(Nc1ccc2c(c1)CCC2)c1cnc(N2CCN(c3ccncc3)CC2)c(Cl)c1` was run?
A: 54.2%

Q: Which inhibition does the source give for `CC(C)C[C@@H](/C=N/N1CCNC1=O)NC(=O)[C@H](CC(C)C)NC(=O)c1ccc(OCCN2CCOCC2)cc1` here?
A: 0.84%

Q: Which inhibition does the source give for `O=C1Nc2cccc3c2C1(CCCCN1CCC(c2c(-c4ccccc4)[nH]c4ccccc24)CC1)CCC3` (stereo not given) here?
A: 3.04%

Q: `Cc1cc(C(=O)OCC(N)=O)c(C)n1-c1ccc(F)cc1` was tested. Which inhibition did it give?
A: -0.25%

Q: For `OC1CCCN(Cc2ccc(-c3cccc(-c4nc5ccccc5[nH]4)c3)cc2)C1` (stereo not given), which inhibition is on record?
A: 2.79%

Q: Which inhibition does the source give for `N#Cc1ccc(CN2CCC(Oc3ccc(NC(=O)c4cccs4)cc3Cl)CC2)cc1` here?
A: 5%

Q: With `CCCC1(NC[C@@H](O)[C@H](Cc2ccccc2)NC(=O)c2cc(NCC)cc(N3CCCCS3(=O)=O)c2)CCCCC1` as the compound, how does the inhibition read?
A: -0.81%

Q: `CCOC(=O)c1ccc(-c2cnoc2-c2cc(CC)c(OC)cc2O)o1` was tested. Which inhibition did it give?
A: -0.08%

Q: How did the inhibition turn out when `CCc1ccc(C2CCN(CCCCNC(=O)c3ccc(-c4ccc(C(F)(F)F)cc4)cc3)CC2)c(OCCO)c1` was run?
A: 7.26%

Q: Which inhibition does the source give for `COc1c(C2CCN(CCCCNC(=O)c3cc(-c4ccc(Cl)cc4)oc3C)CC2)ccc2c1CCCC2` here?
A: 9.04%

Q: How did the inhibition turn out when `COc1ccccc1C1CCN(CCCCNC(=O)c2ccc(NC(=O)c3ccc(Cl)cc3)cc2)CC1` was run?
A: 1.27%

Q: How did the inhibition turn out when `Cc1ccccc1NC(=O)C1CSCN1C(=O)OCc1ccccc1` (stereo not given) was run?
A: -1.39%

Q: With `CN(Cc1cccc(F)c1)C1CCN(c2cc(NC(=O)c3cccc(F)c3)ccn2)CC1` as the compound, how does the inhibition read?
A: 3.06%

Q: With `O=C(NC1CCN(Cc2ccc(F)cc2)CC1)c1ccc(-c2cccc(C(F)(F)F)c2)s1` as the compound, how does the inhibition read?
A: 9.61%

Q: With `COc1ccc2nccc([C@@H](O)CN3CCC(NC(=O)/C=C/c4ccnc5ccccc45)CC3)c2c1` as the compound, how does the inhibition read?
A: -1.7%

Q: `C[C@H]1CN(Cc2cccc(-c3cc(CNC(=O)c4cccc(CC5CCN(C)CC5)c4)ccc3F)c2)CCN1C` was tested. Which inhibition did it give?
A: 0.87%

Q: How did the inhibition turn out when `CCNc1cc(C(=O)N[C@@H](Cc2ccc(F)c(F)c2)[C@H](O)CNCc2cccc(OC)c2)cc(N2CCCCS2(=O)=O)c1` was run?
A: -0.26%
